Results reported in PubChem BioAssay (NCI).
Compounds without any hit were thinned out: in the full panel of roughly 79,000, 15% have a hit. A number with no mark means an inactive call. Active and inactive are the calls of the source. No stated cut-off is given here; in the data, active means growth inhibition above about 70%; inactive means the rest.

Tests used:
[1] = NCI Yeast Anticancer Drug Screen. Data for the rad50 strain (AID 155);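 further: 0% = growth of vehicle-only cultures of the same strain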; details: S. cerevisiae rad50 strain growth inhibition, stronger effect = higher value
Outline: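 Compounds were tested on a yeast strain with an engineered DNA damage repair alteration; the reported value is growth inhibition normalised to vehicle treatment.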

[2] = NCI Yeast Anticancer Drug Screen. Data for the mec2-1 strain (AID 157); details: S. cerevisiae mec2-1 strain, stronger effect = higher value
Outline: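 Vehicle-treated cultures served as reference for growth inhibition of compound-exposed mec2-1 yeast.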

[3] = NCI Yeast Anticancer Drug Screen. Data for the sgs1 mgt1 strain (AID 161);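 further: 0% = growth of cultures given vehicle only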; details: S. cerevisiae sgs1 mgt1 strain, stronger effect = higher value
Outline: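 Inhibition of yeast growth, normalised to vehicle-treated controls, is reported for a strain bearing genetic alterations in DNA damage repair.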

[4] = NCI Yeast Anticancer Drug Screen. Data for the cln2 rad14 strain (AID 165);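 further: 0% = growth equal to vehicle treated cultures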; details: S. cerevisiae cln2 rad14 strain, stronger effect = higher value
Outline: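 Each compound was tested on cln2 rad14 yeast. Inhibition of growth was calculated against vehicle-exposed controls.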

[5] = NCI Yeast Anticancer Drug Screen. Data for the bub3 strain (AID 167); details: S. cerevisiae bub3 mutant strain, stronger effect = higher value
Outline: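 Growth of a checkpoint-deficient yeast mutant is measured after compound exposure. Values represent inhibition relative to vehicle.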

[6] = NCI Yeast Anticancer Drug Screen. Data for the mlh1 rad18 strain (AID 175); details: S. cerevisiae mlh1 rad18 strain growth inhibition, stronger effect = higher value
Outline: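 Vehicle-treated cultures served as the reference for growth inhibition in a yeast strain carrying DNA damage repair alterations exposed to each compound.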

[7] = at 5.0 µM (retest, dose inferred, filed as 0.5)
[8] = at 50.0 µM (retest, dose inferred, filed as 5.0)

In the case of `COc1ccc2nc3cc([N+](=O)[O-])ccc3c(NCCO)c2c1`, the growth inhibition [1, 7] is reported as -24%, the growth inhibition [1, 8] is reported as 77% (active) and the growth inhibition ([1]; at 50.0 µM) is reported as 58.5%. It also gave a growth inhibition [2, 7] of -9%, a growth inhibition [2, 8] of 66% and a growth inhibition ([2]; at 50.0 µM) of 47.8%. For the same compound, the growth inhibition [3, 7] was -26%, the growth inhibition [3, 8] was 80% (active) and the growth inhibition ([3]; at 50.0 µM) was 44.6%. The growth inhibition [4, 7] was -6%, the growth inhibition [4, 8] was 89% (active) and the growth inhibition ([4]; at 50.0 µM) was 75.1% (active). The growth inhibition [5, 7] was -18%, the growth inhibition [5, 8] was 30% and the growth inhibition ([5]; at 50.0 µM) was 49%. The growth inhibition [6, 7] was 4%, the growth inhibition [6, 8] was 82% (active) and the growth inhibition ([6]; at 50.0 µM) was 49.9%.
For `COc1ccc(C(C)c2cc3c(cc2O)OCO3)cc1` (stereo not given), the growth inhibition [1, 7] was 7%, the growth inhibition [1, 8] was 99% (active) and the growth inhibition ([1]; at 50.0 µM) was 98.5% (active). The growth inhibition [2, 7] was -8%, the growth inhibition [2, 8] was 48% and the growth inhibition ([2]; at 50.0 µM) was 98.7% (active). The growth inhibition [3, 7] was -3%, the growth inhibition [3, 8] was 56% and the growth inhibition ([3]; at 50.0 µM) was 98.8% (active). For the same compound, the growth inhibition [4, 7] was -23%, the growth inhibition [4, 8] was 58% and the growth inhibition ([4]; at 50.0 µM) was 97.1% (active). The growth inhibition [5, 7] was -22%, the growth inhibition [5, 8] was 76% (active) and the growth inhibition ([5]; at 50.0 µM) was 98.5% (active). For the same compound, the growth inhibition [6, 7] was 7%, the growth inhibition [6, 8] was 97% (active) and the growth inhibition ([6]; at 50.0 µM) was 98% (active).
In the case of `CC(=O)Oc1cc2c(=O)oc3c(OC(C)=O)c(OC(C)=O)c(OC(C)=O)c4c(=O)oc(c1OC(C)=O)c2c34`, the growth inhibition [1, 7] is reported as 40%, the growth inhibition [1, 8] is reported as 58% and the growth inhibition ([1]; at 50.0 µM) is reported as 89.5% (active). The growth inhibition [2, 7] was 41%, the growth inhibition [2, 8] was 48% and the growth inhibition ([2]; at 50.0 µM) was 76.6% (active). For the same compound, the growth inhibition [3, 7] was 37%, the growth inhibition [3, 8] was 61% and the growth inhibition ([3]; at 50.0 µM) was 87.2% (active). The growth inhibition [4, 7] was 20%, the growth inhibition [4, 8] was 40% and the growth inhibition ([4]; at 50.0 µM) was 73.8% (active). The growth inhibition [5, 7] was 45%, the growth inhibition [5, 8] was 71% (active) and the growth inhibition ([5]; at 50.0 µM) was 88.3% (active). The growth inhibition [6, 7] was 39%, the growth inhibition [6, 8] was 45% and the growth inhibition ([6]; at 50.0 µM) was 88.2% (active).
For `CCOc1nc(N)nc(C)c1N=Nc1ccc(Cl)cc1`, the growth inhibition [1, 7] was 16%, the growth inhibition [1, 8] was 76% (active) and the growth inhibition ([1]; at 50.0 µM) was 95.5% (active). It also gave a growth inhibition [2, 7] of 4%, a growth inhibition [2, 8] of 58% and a growth inhibition ([2]; at 50.0 µM) of 67.7%. For the same compound, the growth inhibition [3, 7] was 14%, the growth inhibition [3, 8] was 75% (active) and the growth inhibition ([3]; at 50.0 µM) was 91.9% (active). For the same compound, the growth inhibition [4, 7] was -5%, the growth inhibition [4, 8] was 35% and the growth inhibition ([4]; at 50.0 µM) was 74.8% (active). For the same compound, the growth inhibition [5, 7] was -1%, the growth inhibition [5, 8] was 19% and the growth inhibition ([5]; at 50.0 µM) was 97.3% (active). The growth inhibition [6, 7] was 25%, the growth inhibition [6, 8] was 88% (active) and the growth inhibition ([6]; at 50.0 µM) was 89.6% (active).
In the case of `Cc1cc[c]([Sn]([Cl])([O][Sn]([Cl])([c]2ccc(C)cc2)[c]2ccc(C)cc2)[c]2ccc(C)cc2)cc1`, the growth inhibition [1, 7] is reported as 17%, the growth inhibition [1, 8] is reported as 57% and the growth inhibition ([1]; at 50.0 µM) is reported as 84.7% (active). For the same compound, the growth inhibition [2, 7] was 15%, the growth inhibition [2, 8] was 55% and the growth inhibition ([2]; at 50.0 µM) was 89.2% (active). For the same compound, the growth inhibition [3, 7] was 29%, the growth inhibition [3, 8] was 63% and the growth inhibition ([3]; at 50.0 µM) was 85.8% (active). For the same compound, the growth inhibition [4, 7] was 2%, the growth inhibition [4, 8] was 35% and the growth inhibition ([4]; at 50.0 µM) was 83.1% (active). For the same compound, the growth inhibition [5, 7] was 16%, the growth inhibition [5, 8] was 67% and the growth inhibition ([5]; at 50.0 µM) was 86.7% (active). The growth inhibition [6, 7] was 26%, the growth inhibition [6, 8] was 54% and the growth inhibition ([6]; at 50.0 µM) was 91.3% (active).
With `CC(=O)NNc1nc(C)c(C(=O)NNC(=O)C(=O)Nc2ccc(Cl)cc2Cl)s1` the growth inhibition [1, 7] was 1%, the growth inhibition [1, 8] was 82% (active) and the growth inhibition ([1]; at 50.0 µM) was 54.6%. The growth inhibition [2, 7] was 1%, the growth inhibition [2, 8] was 94% (active) and the growth inhibition ([2]; at 50.0 µM) was 39.4%. The growth inhibition [3, 7] was 5%, the growth inhibition [3, 8] was 87% (active) and the growth inhibition ([3]; at 50.0 µM) was 53.2%. For the same compound, the growth inhibition [4, 7] was -4%, the growth inhibition [4, 8] was 85% (active) and the growth inhibition ([4]; at 50.0 µM) was -38.2%. For the same compound, the growth inhibition [5, 7] was 5%, the growth inhibition [5, 8] was 89% (active) and the growth inhibition ([5]; at 50.0 µM) was 45.4%. The growth inhibition [6, 7] was -2%, the growth inhibition [6, 8] was 89% (active) and the growth inhibition ([6]; at 50.0 µM) was 73.9% (active).
For `Oc1ccc(N=Nc2ccccc2)c(O)c1.Oc1ccc(N=Nc2ccccc2)c(O)c1.[Cu]`, the growth inhibition [1, 7] was 13%, the growth inhibition [1, 8] was 96% (active) and the growth inhibition ([1]; at 50.0 µM) was 98.1% (active). The growth inhibition [2, 7] was 16%, the growth inhibition [2, 8] was 98% (active) and the growth inhibition ([2]; at 50.0 µM) was 98.2% (active). For the same compound, the growth inhibition [3, 7] was 21%, the growth inhibition [3, 8] was 97% (active) and the growth inhibition ([3]; at 50.0 µM) was 98.9% (active). For the same compound, the growth inhibition [4, 7] was 1%, the growth inhibition [4, 8] was 92% (active) and the growth inhibition ([4]; at 50.0 µM) was 97.3% (active). For the same compound, the growth inhibition [5, 7] was 15%, the growth inhibition [5, 8] was 95% (active) and the growth inhibition ([5]; at 50.0 µM) was 97% (active). The growth inhibition [6, 7] was 12%, the growth inhibition [6, 8] was 96% (active) and the growth inhibition ([6]; at 50.0 µM) was 97.1% (active).
In the case of `Cc1cc(C)c(S(=O)(=O)n2ccnc2)c(C)c1`, the growth inhibition [1, 7] is reported as -15%, the growth inhibition [1, 8] is reported as -45% and the growth inhibition ([1]; at 50.0 µM) is reported as -13.9%. The growth inhibition [2, 7] was 0%, the growth inhibition [2, 8] was -11% and the growth inhibition ([2]; at 50.0 µM) was -29.6%. It also gave a growth inhibition [3, 7] of -17%, a growth inhibition [3, 8] of -4% and a growth inhibition ([3]; at 50.0 µM) of -6.05%. For the same compound, the growth inhibition [4, 7] was -3%, the growth inhibition [4, 8] was 8% and the growth inhibition ([4]; at 50.0 µM) was 6.55%. For the same compound, the growth inhibition [5, 7] was -8%, the growth inhibition [5, 8] was -26% and the growth inhibition ([5]; at 50.0 µM) was 10.3%. For the same compound, the growth inhibition [6, 7] was -36%, the growth inhibition [6, 8] was -77% and the growth inhibition ([6]; at 50.0 µM) was -0.9%.
For `N=Cc1cc([N+](=O)[O-])ccc1O`, the growth inhibition [1, 7] was -5%, the growth inhibition [1, 8] was 94% (active) and the growth inhibition ([1]; at 50.0 µM) was 96.8% (active). For the same compound, the growth inhibition [2, 7] was -1%, the growth inhibition [2, 8] was 98% (active) and the growth inhibition ([2]; at 50.0 µM) was 93% (active). The growth inhibition [3, 7] was -2%, the growth inhibition [3, 8] was 93% (active) and the growth inhibition ([3]; at 50.0 µM) was 98.5% (active). The growth inhibition [4, 7] was 16%, the growth inhibition [4, 8] was 95% (active) and the growth inhibition ([4]; at 50.0 µM) was 94.5% (active). For the same compound, the growth inhibition [5, 7] was -20%, the growth inhibition [5, 8] was 96% (active) and the growth inhibition ([5]; at 50.0 µM) was 71.3% (active). The growth inhibition [6, 7] was 12%, the growth inhibition [6, 8] was 98% (active) and the growth inhibition ([6]; at 50.0 µM) was 98.2% (active).
`COc1ccc2oc(-c3ccc(OC)c(OC)c3OC)cc(=O)c2c1` showed a growth inhibition [1, 7] of -34%, a growth inhibition [1, 8] of -26% and a growth inhibition ([1]; at 50.0 µM) of 15.7%. It also gave a growth inhibition [2, 7] of -47%, a growth inhibition [2, 8] of -12% and a growth inhibition ([2]; at 50.0 µM) of 22%. For the same compound, the growth inhibition [3, 7] was -11%, the growth inhibition [3, 8] was 50% and the growth inhibition ([3]; at 50.0 µM) was 70% (active). For the same compound, the growth inhibition [4, 7] was -14%, the growth inhibition [4, 8] was 9% and the growth inhibition ([4]; at 50.0 µM) was -4.55%. For the same compound, the growth inhibition [5, 7] was -15%, the growth inhibition [5, 8] was 48% and the growth inhibition ([5]; at 50.0 µM) was 51.2%. It also gave a growth inhibition [6, 7] of -39%, a growth inhibition [6, 8] of -7% and a growth inhibition ([6]; at 50.0 µM) of 4.8%.
